Laboratory results published in PubChem BioAssay (EPA / NIEHS).
Active and inactive are the calls of the source. The calls were made as follows: active = hit-call score of the fitted dose curve at least 0.9, where 1 is the maximum; inactive = score below 0.9.

The compounds below were run on E-selectin (Homo sapiens) (UniProt P16581) (assay: BSK_SAg_Eselectin: BioMAP Diversity Plus: SAg Assay for Eselectin Biomarker Activity (AID 2283091)). Details: primary human HUVEC with PBMC; actives raise or lower the signal.
Sequence of E-selectin (Homo sapiens) (P16581 whole entry, looked up): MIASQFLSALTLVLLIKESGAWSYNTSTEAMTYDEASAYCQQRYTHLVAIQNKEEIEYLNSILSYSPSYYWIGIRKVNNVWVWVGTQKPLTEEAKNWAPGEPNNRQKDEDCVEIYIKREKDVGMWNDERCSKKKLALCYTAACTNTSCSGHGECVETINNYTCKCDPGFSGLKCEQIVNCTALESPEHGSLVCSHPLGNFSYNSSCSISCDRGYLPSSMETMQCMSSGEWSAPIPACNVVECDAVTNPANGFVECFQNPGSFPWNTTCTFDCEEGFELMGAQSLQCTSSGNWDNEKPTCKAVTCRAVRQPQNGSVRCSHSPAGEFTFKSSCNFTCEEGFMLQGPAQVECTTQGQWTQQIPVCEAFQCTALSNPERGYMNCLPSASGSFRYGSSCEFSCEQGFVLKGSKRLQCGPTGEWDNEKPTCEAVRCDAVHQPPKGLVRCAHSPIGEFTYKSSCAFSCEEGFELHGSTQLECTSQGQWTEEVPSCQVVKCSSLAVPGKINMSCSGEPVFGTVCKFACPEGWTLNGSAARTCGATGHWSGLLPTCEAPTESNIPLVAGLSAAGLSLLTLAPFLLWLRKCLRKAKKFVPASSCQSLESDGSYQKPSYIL
Description: BSK_SAg is a cell-based, multiplexed-readout assay that uses umbilical vein endothelium and peripheral blood mononuclear cells, a human vascular primary cell co-culture, with measurements taken at 24 hours after chemical dosing in a 96-well plate.BSK_SAg_Eselectin is an assay component measured in the BSK_SAg assay. It measures E-selectin antibody related to regulation of gene expression using ELISA technology.Data from the assay component BSK_SAg_Eselectin was analyzed into 1 assay endpoint. This assay endpoint, BSK_SAg_Eselectin, was analyzed with bidirectional fitting relative to DMSO as the negative control and baseline of activity. Using a type of binding reporter, gain or loss-of-signal activity can be used to understand changes in the signaling as they relate to the gene SELE. Furthermore, this assay endpoint can be referred to as a primary readout, because this assay has produced multiple assay endpoints where this one serves a signaling function. To generalize the intended target to other relatable targets, this assay endpoint is annotated to the cell adhesion molecules intended target family, where the subfamily is selectins.
The levels of cell surface (or secreted, indicated by the prefix "s") biomarker endpoints were measured by ELISA. Overt cytotoxicity to cells in confluent adherent cultures (all systems other than the BT system) was assessed by measuring total protein levels using sulforhodamine B (SRB) staining in parallel cultures at the time of biomarker measurements, indicated as SRB endpoints. For proliferation assays for adherent cell types, individual cell types are cultured at sub-confluence and relative cell numbers quantified by SRB staining at time points optimized for each system (48 h: 3C and CASM3C systems; 72 h: BT and HDF3CGF systems; 96 h: SAg system). SRB was performed by staining cells with 0.1% SRB after fixation with 10% TCA and reading wells at 560 nm.Viability and proliferation of PBMC (T cells) was quantified by Alamar Blue reduction for the SAg and BT systems. For PBMC viability (referred to as PBMC Cytotoxicity within the assay endpoint names), cells were plated (75,000/well in a 96-well plate) and then chemical samples added for 1 h before addition of activators, SEB and TSST-1 (20 ng/mL final concentration each). Cells were incubated for 90 h. Then, Alamar Blue (20 uL/well) (Invitrogen, Cat DAL1100) was added for 6 h, and the plates were read with a fluorescence microplate reader at 546/580 nm (excitation/emission). For PBMC proliferation, cells were plated and activated as above but incubated for only 16 h prior to addition of Alamar Blue. Plates were read after 6 h.
In the case of `OCCO`, the outcome is reported as “inactive”. For `O=c1ccc2ccccc2o1`, the outcome was “inactive”. `CC[C@H](NC(=O)c1cc(F)ccc1NS(=O)(=O)c1cccc2cccnc12)c1ccccc1` was tested, and the AC50 was 4 µM (active). For `c1ccc(C[n+]2cccc3ccccc32)cc1`, the outcome was “inactive”. With `COc1ccc2cc(S(=O)(=O)N[C@H](CC(=O)N[C@H](Cc3ccc(CN4[C@H](C)CCC[C@@H]4C)cc3)C(=O)N(C)C(C)C)c3ccc4c(c3)OCO4)ccc2c1` the AC50 was 31.7 µM (active). `O=C1CCC(C2CCCCC2)CC1` was tested, and the outcome was “inactive”. With `CC[C@@H]1C[C@H](N(Cc2cc(C(F)(F)F)cc(C(F)(F)F)c2)C(C)=O)c2cc(C(F)(F)F)ccc2N1C(=O)OC(C)C` the outcome was “inactive”. `Clc1ccccc1C(c1ccccc1)(c1ccccc1)n1ccnc1` was tested, and the AC50 was 14 µM (active). For `C[C@]12CC[C@@H]3c4ccc(O)cc4CC[C@H]3[C@@H]1CCC2=O`, the outcome was “inactive”. For `COCC(C)OCC(C)OCC(C)O` (stereo not given), the outcome was “inactive”. With `CCN(Cc1cccnc1)C(=O)c1cccc(Cl)c1[C@]1(C)C(=O)N(Cc2ccc(OC)cc2OC)c2ccc(Cl)cc21` the AC50 was 7.27 µM (active). With `CC(O)CC(C)(C)O` (stereo not given) the outcome was “inactive”. In the case of `Oc1ccccc1`, the outcome is reported as “inactive”. In the case of `C[C@]12CC[C@@H]3c4ccc(O)cc4CC[C@H]3[C@@H]1CC[C@H]2O`, the outcome is reported as “inactive”. For `Cc1ccc(C(C)C)cc1`, the outcome was “inactive”. With `Cc1ccc2oc(CN(Cc3ccccc3)C(=O)Nc3c(F)cc(F)cc3F)c(-c3ccc(Cl)cc3)c2c1` the outcome was “inactive”. For `CCCCCCCCN(C)CCCCCCCC`, the outcome was “inactive”. In the case of `O=C(OCCCCCCOC(=O)c1ccccc1)c1ccccc1`, the outcome is reported as “inactive”. In the case of `CN1C(=O)N(c2ccccc2Br)Cc2cnc(Nc3ccc4c(c3)OCC(CO)O4)nc21` (stereo not given), the AC50 is reported as 1.37 µM (active). `Cc1c2ccccc2c(C)c2c1ccc1ccccc12` was tested, and the AC50 was 5.2 µM (active). With `CCCCCCCC[Si](OCC)(OCC)OCC` the AC50 was 20.7 µM (active). For `COc1cc(C(=O)NC2CCN(C)CC2)ccc1Nc1ncc2c(n1)N(C1CCCC1)CC(F)(F)C(=O)N2C`, the AC50 was 11.4 µM (active). For `CCCCCCCCCCCC[N+](C)(C)C`, the AC50 was 32.2 µM (active). With `O=C1O[C@H]([C@@H](O)CO)C(O)=C1O` the outcome was “inactive”. For `CCCCCCCCOc1ccc(C(=O)c2ccccc2)c(O)c1`, the outcome was “inactive”. In the case of `CC/C(=C(/CC)c1ccc(O)cc1)c1ccc(O)cc1`, the AC50 is reported as 8.84 µM (active). In the case of `NC(=O)c1nc(-c2cccc(-c3cc(F)ccc3OCC(F)(F)C(F)(F)F)c2)n[nH]1`, the AC50 is reported as 19.3 µM (active). In the case of `O=C1c2ccccc2C(=O)N1CCc1noc(-c2ccc(CN3CCCCCC3)s2)n1`, the AC50 is reported as 16.9 µM (active). In the case of `CC(C)(O)c1ccc(CNC(=O)c2cccnc2Oc2ccc3nonc3c2)cc1`, the AC50 is reported as 1.4 µM (active). With `O=C(O)Cc1cc(I)c(Oc2ccc(O)c(I)c2)c(I)c1` the AC50 was 20 µM (active). In the case of `CC(C)(C)c1cc(/C=C2\SC(N)=NC2=O)cc(C(C)(C)C)c1O`, the AC50 is reported as 7.42 µM (active). With `CC1=CC(=O)/C(=C(/C)O)C(=O)O1` the outcome was “inactive”. `CN(C)c1ccc(C(=C2C=CC(=[N+](C)C)C=C2)c2ccc(N(C)C)cc2)cc1` was tested, and the AC50 was 0.223 µM (active). For `O=c1c(-c2ccc(O)cc2)coc2cc(O)cc(O)c12`, the AC50 was 24.9 µM (active). `CC(C)(C)c1csc(-c2cc3cc(OCc4ccccc4CC(=O)O)ccc3o2)n1` was tested, and the AC50 was 32.1 µM (active). In the case of `CCCCCCCCCCCO`, the outcome is reported as “inactive”. In the case of `O=c1[nH]sc2ccccc12`, the AC50 is reported as 12.3 µM (active). With `CO[C@H]1/C=C/O[C@@]2(C)Oc3c(C)c(O)c4c(O)c(c(/C=N/N5CCN(C)CC5)c(O)c4c3C2=O)NC(=O)/C(C)=C\C=C\[C@H](C)[C@H](O)[C@@H](C)[C@@H](O)[C@@H](C)[C@H](OC(C)=O)[C@@H]1C` the outcome was “inactive”. `CCCCOC(=O)CC(CC(=O)OCCCC)(OC(C)=O)C(=O)OCCCC` was tested, and the outcome was “inactive”. With `CCCC(=O)OCCC(C)C` the outcome was “inactive”.
